The results in this text go back to PubChem BioAssay (NCATS).

The nature of the test: qHTS profiling of the MIPE4 collection as inhibitors of Plasmodium falciparum (HB3) proliferation (AID 743347).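 Further: plate controls were DMSO vehicle wells for no effect and artemisinin wells for full effect.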 Conditions: P. falciparum HB3 in erythrocytes, SYBR Green DNA, 72 h; at 28.5 µM (top of the series) unless noted. The source says:
Plasmodium falciparum is a virulent malarial parasite that kills 1-2 million people worldwide each year. Transmitted by mosquitoes, the sporozoite form of the parasite enters the blood stream to infect hepatocytes, where they become merozoites that infect red blood cells (erythrocytes). Within erythrocytes, merozoites begin a […] cycle of growth and division, after which the parasite is released to infect new red blood cells. Gametocytes, which form within erythrocytes as well, circulate in the bloodstream and are ingested by the mosquito, thereby completing the life cycle. To profile malarial isolates for differential chemical responses and to identify inhibitors of malarial growth, an assay that measures P. falciparum growth and replication within erythrocytes was employed. This assay uses a DNA binding fluorescent dye (SYBR Green) to detect parasite DNA following cell lysis. Because mature erythrocytes lack DNA, only Plasmodium-derived DNA is detected.
The SYBR Green viability assay was adapted from a method described previously (Plouffe et al., 2008). For screening 3 ul culture medium was dispensed into 1536 well black clear bottom plates (Aurora Biotechnologies) using a Multidrop Combi (Thermo Fisher Scientific Inc.), 23 nL compounds in DMSO were added by a pin tool (Kalypsys), and 5 ul of erythrocytes infected with P. falciparum (0.3% parasitemia, 2.5% hematocrit final concentration) were added. The plates were incubated at 37 C in a humidified incubator in 5% CO2 for 72 h, and 2 ul lysis buffer (20 mM Tris HCl, 10 mM EDTA, 0.16% saponin, 1.6% triton X, 10X SYBR Green I supplied as 10,000X […] by Invitrogen) was added to each well. The plates were mixed for 25 sec with gentle shaking and incubated overnight at room temperature in the dark. The following morning, fluorescence intensity at 485(14) nm excitation and 535(25) nm emission wavelengths was measured on an EnVision (Perkin Elmer) plate reader. Plate reads were normalized relative to the control inhibitor (0.29 uM artemisinin) and vehicle (DMSO) wells present on each plate and then corrected by an algorithm using vehicle-only control plates at the beginning and end of the compound plate stack.
`CC(C)(C)NC(=O)[C@H]1CC[C@H]2[C@@H]3CC[C@H]4NC(=O)C=C[C@]4(C)[C@H]3CC[C@]12C` yielded a growth, % of control of 72.9%.

The compound `CCOc1cc(N)c(Cl)cc1C(=O)NCC1CN(Cc2ccc(F)cc2)CCO1` (stereo not given) showed a growth, % of control of 99%.

In the case of `CCCCc1oc2ccc(NS(C)(=O)=O)cc2c1C(=O)c1ccc(OCCCN(CCCC)CCCC)cc1`, the growth, % of control amounted to 7.93%.

`CC[C@H](NC(C)C)[C@H](O)c1ccc(O)c2[nH]c(=O)ccc12` gave a growth, % of control of 96.3%.

For `CC(C)(C)C(=O)OCOP(=O)(COCCn1cnc2c(N)ncnc21)OCOC(=O)C(C)(C)C`, the growth, % of control is 82.4%.

In the case of `NC(=O)N1c2ccccc2CC(=O)c2ccccc21`, the growth, % of control stood at 102%.

As for `COc1cc(NS(=O)(=O)c2ccc(N)cc2)nc(OC)n1`, the growth, % of control amounted to 91%.

The compound `C[C@]12C=CC(=O)C=C1CC[C@@H]1[C@@H]2C(=O)C[C@@]2(C)[C@H]1CC[C@]2(O)C(=O)CO` returned a growth, % of control of 104% [at 9.64 µM].

With `CC(C)Cn1cnc2c(N)nc3ccccc3c21`, the growth, % of control is 58.5%.

In the case of `COc1cccc(N(C)C(=S)Oc2ccc3c(c2)CCCC3)n1`, the growth, % of control is 24.4%.

Turning to `CCCOc1ccc(C(=O)OCCN(CC)CC)cc1N`, the growth, % of control was determined as 63.6%.

In turn, `Cc1ncc([N+](=O)[O-])n1CCO` returned a growth, % of control of 85.1%.

Take `O=C(O)c1cccnc1`: the growth, % of control came out at 87.4%.

With `CC1CC2C3CCC4=CC(=O)C=C[C@]4(C)[C@@]3(F)[C@@H](O)C[C@]2(C)[C@@]1(O)C(=O)CO` (stereo not given in full), the growth, % of control was determined as 102%.

As to `Nc1nc(N)nc(-c2cc(Cl)ccc2Cl)n1`, the growth, % of control is 97.7%.

Take `NCCCC(O)(P(=O)(O)O)P(=O)(O)O`: the growth, % of control was 117%.

The compound `CC(C)(C#N)c1cc(Cn2cncn2)cc(C(C)(C)C#N)c1` yielded a growth, % of control of 66.6%.

`NC(=O)c1cccnc1` displayed a growth, % of control of 105%.

As for `CCCCS(=N)(=O)CCC(N)C(=O)O` (stereo not given), the growth, % of control was 102%.

`N[C@@H](C(=O)N[C@@H]1C(=O)N2C(C(=O)O)=C(Cl)CS[C@H]12)c1ccccc1` came in with a growth, % of control of 97.6%.

As to `Cc1noc(NS(=O)(=O)c2ccc(N)cc2)c1C`, the growth, % of control was determined as 98.2%.

`COc1ccc(-c2ccc3cc(C(=O)O)ccc3c2)cc1C12CC3CC(CC(C3)C1)C2` showed a growth, % of control of 111%.

Turning to `CCOC(=O)[C@H](CCc1ccccc1)N[C@H]1CS[C@H](c2cccs2)CN(CC(=O)O)C1=O`, the growth, % of control was found to be 6.02%.

The compound `CCOC(=O)c1ccc(C#Cc2ccc3c(c2)C(C)(C)CCS3)nc1` returned a growth, % of control of 50.6%.

As to `COC(=O)Nc1nc2ccc(Sc3ccccc3)cc2[nH]1`, the growth, % of control was 102%.

Regarding `CCc1c2c(nc3ccc(OC(=O)N4CCC(N5CCCCC5)CC4)cc13)-c1cc3c(c(=O)n1C2)COC(=O)[C@]3(O)CC`, the growth, % of control was determined as 71.1%.

`OCc1ccc(-c2nn(Cc3ccccc3)c3ccccc23)o1` registered a growth, % of control of 21.8%.

Compound `O=C(O)C1CCCN(CCC=C(c2ccccc2)c2ccccc2)C1` (stereo not given) showed a growth, % of control of 101%.

`CC(C)NCC(O)c1ccc(NS(C)(=O)=O)cc1` (stereo not given) returned a growth, % of control of 52.5%.

Consider `C[C@@H]1C[C@H]2[C@@H]3CCC4=CC(=O)C=C[C@]4(C)[C@@]3(Cl)[C@@H](O)C[C@]2(C)[C@@]1(OC(=O)c1ccco1)C(=O)CCl`, for which the growth, % of control was 6.95%.

Take `Cc1onc(-c2ccccc2Cl)c1C(=O)N[C@@H]1C(=O)N2[C@@H]1SC(C)(C)[C@@H]2C(=O)O`: the growth, % of control turned out to be 108%.

In the case of `COc1cc2c(Nc3ccc(Br)cc3F)ncnc2cc1OCC1CCN(C)CC1`, the growth, % of control was determined as 3.4%.

The compound `CCn1cc(C(=O)O)c(=O)c2cc(F)c(N3CCN(C)CC3)cc21` had a growth, % of control of 370%.

In turn, `CCn1cc(C(=O)O)c(=O)c2cc(F)c(N3CCNCC3)nc21` yielded a growth, % of control of 56.4%.

Compound `CC(C)C[C@H](NC(=O)[C@H](CCc1ccccc1)NC(=O)CN1CCOCC1)C(=O)N[C@@H](Cc1ccccc1)C(=O)N[C@@H](CC(C)C)C(=O)[C@@]1(C)CO1` returned a growth, % of control of 6.02%.

Take `COC(=O)Nc1nc2ccc(C(=O)c3ccccc3)cc2[nH]1`: the growth, % of control was determined as 84.4%.

Take `C[C@@H](NCCCc1cccc(C(F)(F)F)c1)c1cccc2ccccc12`: the growth, % of control was determined as 4.3%.

`Cc1cccc(N(C)C(=S)Oc2ccc3ccccc3c2)c1` had a growth, % of control of 50.4%.

As for `CCOC(=O)[C@H](CCc1ccccc1)N[C@H]1CCc2ccccc2N(CC(=O)O)C1=O`, the growth, % of control is 11.1%.

`S=P(N1CC1)(N1CC1)N1CC1`: the growth, % of control stood at 3.94%.
